Experiment [1] can be described thus: NCI Yeast Anticancer Drug Screen. Data for the rad50 strain (AID 155).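 Further: 0% = growth of vehicle-only cultures of the same strain.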 Particulars: S. cerevisiae rad50 strain growth inhibition; at 50.0 µM; stronger effect = higher value. In outline:
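Yeast carrying a defined DNA repair defect were exposed to test compounds, and growth was compared with vehicle-treated controls to give percent inhibition.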

Experiment [2] can be described thus: NCI Yeast Anticancer Drug Screen. Data for the mec2-1 strain (AID 157). Conditions: S. cerevisiae mec2-1 strain, at 50.0 µM, stronger effect = higher value. The essentials:
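Growth inhibition is read against vehicle-treated controls after compound exposure of the mec2-1 yeast strain, which is defective in DNA damage repair or cell cycle control.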

The nature of experiment [3]: NCI Yeast Anticancer Drug Screen. Data for the sgs1 mgt1 strain (AID 161).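 Further: 0% = growth of cultures given vehicle only.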 Conditions: S. cerevisiae sgs1 mgt1 strain, at 50.0 µM, stronger effect = higher value. The essentials: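 Yeast cells carrying a defined DNA-repair defect were exposed to test compounds. Growth inhibition was measured relative to vehicle-treated controls.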
A short description of experiment [4]: NCI Yeast Anticancer Drug Screen. Data for the cln2 rad14 strain (AID 165).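 Further: 0% = growth equal to vehicle treated cultures.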 Particulars: S. cerevisiae cln2 rad14 strain, at 50.0 µM, stronger effect = higher value. The essentials:
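Growth inhibition, relative to vehicle-treated controls, is the read-out. The test organism is a yeast strain with defined genetic alterations, cln2 rad14.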

Experiment [5] is described as follows: NCI Yeast Anticancer Drug Screen. Data for the bub3 strain (AID 167). Particulars: S. cerevisiae bub3 mutant strain, at 50.0 µM, stronger effect = higher value. In outline:
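Compounds were applied to a genetically altered yeast strain carrying a cell-cycle control defect. Growth inhibition was scored against vehicle-treated controls.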

Experiment [6] is described as follows: NCI Yeast Anticancer Drug Screen. Data for the mlh1 rad18 strain (AID 175). Conditions: S. cerevisiae mlh1 rad18 strain growth inhibition; at 50.0 µM; stronger effect = higher value. The essentials: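 Cells of a genetically altered yeast strain, deficient in DNA damage repair, were treated with compound. Their growth was then compared with that of vehicle-treated cultures to give inhibition.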

About 79,000 compounds went through this panel and 15% of them were active in at least one assay; those are over-represented in the sample as a whole. A number with no mark means an inactive call. Active and inactive are the calls of the source. No stated cut-off is given here; in the data, active means growth inhibition above about 70%; inactive means the rest.

In the case of `Cc1nn(C)c2c1C(=O)N(C)CC(=O)N2C`, the growth inhibition is -25.1% in experiment [1]; -38.9% in experiment [2]; -22.9% in experiment [3]; -14.2% in experiment [4]; -20.8% in experiment [5]; -8.25% in experiment [6].

As for `COc1ccc(/C=c2\sc3n(c2=O)C(N)=C(C#N)C(c2ccc(OC)cc2)C=3c2nc3ccccc3[nH]2)cc1` (centres undefined), the growth inhibition in experiment [1] is 18.1%; in experiment [2], -13.2%; in experiment [3], 9.95%; in experiment [4], -16.1%; in experiment [5] it was 8.95%; in experiment [6] it was 11.3%.

Regarding `C/C(=N\S(=O)(=O)c1ccc([N+](=O)[O-])cc1)OCC(C)C`, the growth inhibition in experiment [1] was 11.2%; in experiment [2], -8.4%; in experiment [3], 14.7%; in experiment [4] it was -47.9%; in experiment [5], 10.7%; in experiment [6], 2.25%.

As for `C/C=C(\CC)C(C#N)O[Si](C)(C)C` (centres undefined), the growth inhibition in experiment [1] is 13.2%; in experiment [2] it was 4.4%; in experiment [3], 1.45%; in experiment [4] it was 6.5%; in experiment [5], 10%; in experiment [6], -24.6%.

Take `COc1cc(C(=O)C[n+]2ccccc2)ccc1O`: the growth inhibition was 95.3% (active) in experiment [1]; 86.2% (active) in experiment [2]; 84.5% (active) in experiment [3]; 97.2% (active) in experiment [4]; 97.7% (active) in experiment [5]; 99.5% (active) in experiment [6].

Regarding `O=[N+]([O-])c1cc2c3ccccc3ccc2c2ccccc12`, the growth inhibition in experiment [1] is -5.6%; in experiment [2], 6.95%; in experiment [3], 12.2%; in experiment [4], -78.8%; in experiment [5] it was 19.6%; in experiment [6] it was 21.6%.

Regarding `C=Cn1c([N+](=O)[O-])cnc1/C=C/c1ccc(C(=O)OCCN2CCOCC2)cc1`, the growth inhibition in experiment [1] was 68.8%; in experiment [2], 16.4%; in experiment [3], 78.3% (active); in experiment [4], 34.9%; in experiment [5], -10.2%; in experiment [6], 53%.

`COC1=CCC2=C(C1)C1(C)CCCC(C)(CO)C1CC2` (centres undefined): the growth inhibition is 3.1% in experiment [1]; 18.5% in experiment [2]; -7.9% in experiment [3]; 3.4% in experiment [4]; 14% in experiment [5]; 58.2% in experiment [6].

Turning to `O=[N+]([O-])c1ccc(N/N=C2/C(=C/c3cccc4ccccc34)CCc3ccccc32)c([N+](=O)[O-])c1`, the growth inhibition in experiment [1] is -13.6%; in experiment [2] it was -16.3%; in experiment [3], -20.8%; in experiment [4] it was -32.5%; in experiment [5], 37.5%; in experiment [6], -19.6%.

Consider `O=C(Cc1ccccc1)NN1C(=O)C(Cl)C1c1cc(Br)ccc1O` (centres undefined), for which the growth inhibition was 21% in experiment [1]; 30.1% in experiment [2]; 29.6% in experiment [3]; -20.6% in experiment [4]; 25.2% in experiment [5]; 15.6% in experiment [6].

As for `Fc1cccc(-c2nnc(-c3cccc4ccccc34)o2)c1`, the growth inhibition is -8.65% in experiment [1]; -1.8% in experiment [2]; -0.5% in experiment [3]; -49.8% in experiment [4]; 1.45% in experiment [5]; -5.1% in experiment [6].

For the compound `Cc1ccc(-n2nc3c(c(C#N)c2=O)-c2ccccc2C3=O)cc1`, the growth inhibition is -27.6% in experiment [1]; -4.4% in experiment [2]; -31.8% in experiment [3]; -38.5% in experiment [4]; -2.7% in experiment [5]; -14.3% in experiment [6].

On to `FC(F)(F)c1cccc(NC(=S)Nc2ccccc2S)c1`, for which the growth inhibition in experiment [1] was 24%; in experiment [2], 20.2%; in experiment [3], 27.4%; in experiment [4], 25.6%; in experiment [5], 9.95%; in experiment [6], 17%.

On to `CC1C=CC(C(=O)Nc2ccc(Cl)c(Cl)c2)N1C` (centres undefined), for which the growth inhibition in experiment [1] was 1%; in experiment [2] it was 12.2%; in experiment [3], 7.6%; in experiment [4], -33.9%; in experiment [5] it was -11.9%; in experiment [6], 2.75%.

With `O=C(Nc1cccc2ccccc12)c1ccccc1F`, the growth inhibition in experiment [1] is -1.35%; in experiment [2], 16.8%; in experiment [3], 14.9%; in experiment [4], -2.15%; in experiment [5] it was 21.1%; in experiment [6], 11.8%.

For the compound `C/C(=N/NC(N)=O)C1=CCCC1`, the growth inhibition in experiment [1] is 2.9%; in experiment [2], -2.05%; in experiment [3] it was -6.6%; in experiment [4] it was 11%; in experiment [5], 7.55%; in experiment [6], -9.1%.

For `COC1/C=C/OC2(C)Oc3c(C)c(O)c4c(O)c(c(C5SCCS5)c(O)c4c3C2=O)NC(=O)/C(C)=C\C=C\C(C)C(O)C(C)C(O)C(C)C(O)C1C` (centres undefined), the growth inhibition was 5.15% in experiment [1]; 19.1% in experiment [2]; -10.8% in experiment [3]; 4.85% in experiment [4]; 0% in experiment [5]; 36.9% in experiment [6].

With `Cc1nc(Nc2ccc(Cl)c(Cl)c2)sc1C(/C=C/c1ccc2c(c1)OCO2)=N/Nc1ccc([N+](=O)[O-])cc1[N+](=O)[O-]`, the growth inhibition in experiment [1] is -21.2%; in experiment [2], -14.3%; in experiment [3], 3.75%; in experiment [4] it was 3.45%; in experiment [5] it was -9.55%; in experiment [6], 2.45%.

`CCCCCC/C=C/CCCCCCCc1cccc(OC)c1` (tested in a mixture with another compound): the growth inhibition in experiment [1] was 3.85%; in experiment [2], -5.9%; in experiment [3], 3.6%; in experiment [4] it was -14.7%; in experiment [5] it was 1.25%; in experiment [6], 12.1%.

Source of the values: PubChem BioAssay (NCI).
